mIDH1 inhibitor = qHTS for Inhibitors of mutant isocitrate dehydrogenase 1 (IDH1): qHTS. IDH1-R132H enzyme, NADPH consumption, diaphorase/resazurin fluorescence. Potency, µM (top dose mostly 76.6 µM), for the others: at the highest dose activity change, negative = inhibition, actives largely listed as inhibitors. 0.093% of 390,000 active; note: potency is the fitted concentration of half-maximal effect; % is set by controls: 0 for no effect and ±100 for the full control effect; nearly all actives have a fitted effect of over 65% in size
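IDH1-R132H (0.5 ug/mL) preincubated 30 min with compound, then NADPH (0.016 mM) and alpha-KG (2 mM) added; 80 min at RT, pH 7.5. Remaining NADPH coupled via diaphorase/resazurin to fluorescence (540/590 nm); concentration-response curves normalized to no-enzyme control.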
pAkt inh = HTS Assay for Inhibitors of Akt Phophorylation: Primary Screen | activity change, % for hits at 50 µM | 0.32% of 360,000 active | Neuro2A IGF-stimulated pAkt S473 HTRF, 20 min; active compounds read low; in the data active = activity change below about -80%; inconclusive = mostly about -51% to -80%; note: % is set by controls: 0 for no effect and ±100 for the full control effect
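Neuro2A cells (4,500/well, DMEM with 0.5% FBS) were treated with compound at a single 50 µM final concentration, stimulated with 6 nM IGF for 20 min at 37 °C, and lysed. Phospho-Akt Ser473 was read by HTRF as 665/615 ratio ×10^4.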
GRP78 ERSR act = qHTS for Inducers of the Endoplasmic Reticulum Stress Response (ERSR) in Human Glioma: qHTS | U87-MG GRP78 promoter luciferase reporter, 16 h | Potency, µM, without a hit: top-dose activation, actives largely listed as activators | 0.02% of 420,000 active; note: potency is the fitted concentration of half-maximal effect; series mostly up to about 76 µM; % of control where 0% means no effect; nearly all actives have a fitted effect of over 35% in size
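Stably transfected U87-MG human glioma cells carrying a GRP78-based luminescent sensor were seeded at 1000 cells/well, pin-dosed with compounds and incubated 16 h. Luciferase reagent was then added, and end-point luminescence was read after 10 min at room temperature.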
Mm-Cpn inhibitor = Inhibitors of TCP-1 ring complex (TRiC) of Methanococcus maripaludis (MmCpn): qHTS; AID 504842, 2011; Potency, µM (doses to about 76.9 µM), for inactives: at the top dose activity, negative = inhibition, usual class: inhibitors; purified Mm-Cpn ATPase, ADP Transcreener TR-FRET; Chaperonin Mm-Cpn (Methanococcus maripaludis); 0.031% of 330,000 active; note: potency is the fitted concentration of half-maximal effect; % is set by controls: 0 for no effect and ±100 for the full control effect; nearly all actives have a fitted effect of over 80% in size
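Measured: ADP formation by purified Mm-CPN. Conditions: 25 nM protein, 10 uM ATP, Tris pH 7.4 with Mg2+, K+ and DTT, 37°C for 30 min. Detection: Transcreener HTRF after 30 min at room temperature.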
GLS inh = qHTS for Inhibitors of Glutaminase (GLS); AID 624170, 2012; GLS enzymatic activity, qHTS titration; Potency, µM (doses to about 45.5 µM), inactives show at the highest dose activity change, negative = inhibition, actives largely listed as inhibitors; 0.21% of 410,000 active; note: potency is the fitted concentration of half-maximal effect; % is set by controls: 0 for no effect and ±100 for the full control effect
Target sequence (O94925 whole entry, looked up): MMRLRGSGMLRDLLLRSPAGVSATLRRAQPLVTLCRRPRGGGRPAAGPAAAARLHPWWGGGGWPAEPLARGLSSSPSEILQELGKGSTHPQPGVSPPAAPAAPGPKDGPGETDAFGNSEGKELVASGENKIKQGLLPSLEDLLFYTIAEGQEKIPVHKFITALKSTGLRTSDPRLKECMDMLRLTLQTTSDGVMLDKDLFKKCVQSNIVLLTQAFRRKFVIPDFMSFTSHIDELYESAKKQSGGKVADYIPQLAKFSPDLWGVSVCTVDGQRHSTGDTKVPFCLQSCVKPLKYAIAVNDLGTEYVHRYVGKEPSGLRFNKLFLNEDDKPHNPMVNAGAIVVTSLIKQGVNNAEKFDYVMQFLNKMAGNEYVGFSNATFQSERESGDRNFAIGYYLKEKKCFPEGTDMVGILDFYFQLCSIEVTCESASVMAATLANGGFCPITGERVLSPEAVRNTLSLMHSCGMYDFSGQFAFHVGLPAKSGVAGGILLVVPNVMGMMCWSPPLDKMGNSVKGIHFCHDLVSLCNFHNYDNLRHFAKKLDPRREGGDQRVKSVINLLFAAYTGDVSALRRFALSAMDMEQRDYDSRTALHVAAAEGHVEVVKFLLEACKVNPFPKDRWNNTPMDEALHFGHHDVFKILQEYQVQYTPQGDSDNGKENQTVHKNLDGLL
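hKGA in 45 mM KH2PO4 pH 8.2, 0.02% Tween-20 with pin-transferred compounds; 1 mM L-glutamine (stock) plus glutamate oxidase/HRP/Amplex Red coupling added. Fluorescence read initially and after 30 min at RT.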
CCT chaperon mod = High-Throughput Screening for Modulators of Cytosolic Chaperonin Activity; activity change, % (test concentration not listed), hits read low; 0.3% of 360,000 active; purified chaperonin ATPase assay, HTRF ADP detection, 30 min; in the data active = activity change below about -30%; note: % is set by controls: 0 for no effect and ±100 for the full control effect
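First, chaperonin was dispensed at 40 nM or 20 nM final depending on batch activity. Next, compounds were pinned at 76 uM and ATP added at 10 uM. After 30 min at 37 °C, ADP detection reagents ran 30 min at ambient temperature.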
The depositor's hits bear a star; i = inactive; u = inconclusive; x = not tested or not shown. Shown are actives, neighbours in structure and some others; about 0.85% of the full set was active somewhere. Unless noted, calls come from the whole dose curve; as a rule, active = well fitted curve in the direction sought with a large enough effect; inconclusive = small, poorly fitted or top-dose-only effect, or another doubt; inactive = no such curve, though single readings can be large; an effect the other way counts as inactive or inconclusive.

SMILES | mIDH1 inhibitor | pAkt inh | GRP78 ERSR act | Mm-Cpn inhibitor | GLS inh | CCT chaperon mod
CCCc1cc(=O)oc2cc(C)c(CN3CCCC3)c(O)c12 | 11% | i | 0% | -1% | 10µM* | -5
CCc1nnc(NC(=O)c2ccc3ccccc3n2)s1 | 1% | i | -6% | -1% | -6% | 0
OCCN1CCN(Cc2ccc3c(c2)CN(Cc2cnc(-c4ccccc4)s2)CCO3)CC1 | x | x | -3% | x | x | x
CC(=O)N1c2c(cc(Br)cc2S(=O)(=O)NCC2COc3ccccc3O2)CC1C (configuration not stated) | -1% | i | 40µM* | -2% | 2% | -6
COc1cc(-c2cc(C)c3c(OC)ccc(OC)c3n2)cc2c1OCCN(C(=O)C(C)c1n[nH]c(=O)c3ccccc13)C2 (configuration not stated) | x | x | -5% | x | x | x
COc1cc(=O)n2c(c1C(=O)NCc1nonc1C)CCN(Cc1c[nH]c3ccccc13)CC2 | x | x | -5% | x | x | x
O=C(C(=Cc1ccc(F)cc1)c1ccccc1)c1ccc(O)cc1 | -1% | i | 1% | x | 11µM* | -2
O=c1c2ccccc2c(-c2cccc(C(F)(F)F)c2)nn1-c1ccccc1 | 9% | i | 0% | -3% | -5% | 2
NC(=O)C1CCN(c2nc(-c3ccc(N4CCCCC4)nc3)cs2)CC1 | x | x | x | -4% | x | x
COc1ccc(N2Cc3cccc(C(=O)N4CCN(C(=O)c5ccco5)CC4)c3C2=O)cc1 | -4% | i | -1% | -2% | 18µM* | 0
COCCN(CCOC)C(=O)c1cc2sc3ccccc3c2s1 | 0% | i | 2% | -4% | 0% | -31*
Nc1ccc(O)c(C(=O)O)c1 | x | x | -5% | x | 16µM* | x
Cc1ccc(N2C(=O)C3C4C=CC(C4)C3C2=O)cc1 (configuration not stated) | 2% | i | 1% | 3% | 1% | -2
Cc1cc(C)c(S(=O)(=O)c2c(C)cccc2C)c(Cl)n1 | 15% | i | -3% | 1% | 11µM* | -1
O=C(Nc1ccc2c(c1)nc1n2CCN(Cc2ccccc2)C1)NC1CCCCC1 | 2% | -90%* | -2% | -7% | 0% | -3
Cc1ccc(Cn2cnc3c(cnn3C(C)(C)C)c2=O)cc1F | x | x | -2% | x | x | x
O=C(CSc1ccc2c(c1)OCCO2)NCCN1C(=O)CSC1=O | 4% | -109%* | 6% | 3% | 17% | 1
O=C1/C(=C/c2cccs2)SC(=S)N1NS(=O)(=O)c1ccccc1 | -19% | i | 0% | -1% | 17% | -4
O=C(NCCc1nnc2n1CCN(Cc1c(F)cccc1F)CC2)c1ccc(F)cc1 | x | x | -1% | x | x | x
N#CCC(=O)Nc1ccc(C(=O)OCC(=O)c2ccc3c(c2)OCO3)cc1 | -2% | i | 4% | 45µM* | 7% | 2
O=C1c2cccc3c(N4CCCCC4)ccc(c23)C(=O)N1c1ccccn1 | 0% | i | 8% | 1% | 7% | 0
COc1cc(Cl)c(CN2CCOc3ccc(CN4CCCCC4CO)cc3C2)cc1OC (configuration not stated) | x | x | -4% | x | x | x
O=C(COC(=O)/C=C/c1ccccc1)NCc1ccco1 | 9% | i | -3% | x | -7% | -56*
CCOC(=O)c1sc(NC(=S)NC(=O)c2ccc(OC)cc2)nc1C | 2% | i | -1% | -8% | 6% | -52*
COc1cc2c(-c3cc(F)cc(F)c3)c(-c3ccsc3)oc(=O)c2cc1OC | -4% | i | -5% | -1% | 1% | 1
SMILES | mIDH1 inhibitor | pAkt inh | GRP78 ERSR act | Mm-Cpn inhibitor | GLS inh | CCT chaperon mod
COc1ccc(/C=N/NC(=O)c2cccc(Br)c2)cc1Cn1cc(Cl)cn1 | 1% | -103%* | -2% | 0% | -1% | 1
COc1ccc(C(=O)c2ncc(C(F)(F)F)cc2Cl)cc1 | 3% | i | 6% | 2% | -2% | -146*
CN(CCO)C(=O)c1cn(C2CCCN(Cc3cccc4ccccc34)C2)nn1 (configuration not stated) | x | x | -3% | x | x | x
O=CC(O)C1OC(=O)C(O)C1O (configuration not stated) | -7% | i | 0% | x | 11µM* | 1
CCN(CC)S(=O)(=O)c1ccc(Cl)c(C(=O)NC2CCN(Cc3ccccc3)CC2)c1 | 2% | i | -9% | 0% | 0% | -3
CC(=O)Nc1ccc(C2=NNC(=Nc3ccc(S(=O)(=O)N4CCOCC4)cc3)SC2)cc1 | 13µM* | i | -2% | -4% | -17% | -1
CC(C)CC(NC(=O)c1cccc(Cl)c1)C(=O)O (configuration not stated) | -6% | i | -2% | -3% | -14% | 1
CNC(=O)c1ccc(-c2nc(-c3ccccc3)cs2)cc1 | -1% | i | 1% | 1% | 10% | -45*
CC(=O)Nc1c(Cl)cc(Cl)c2c1Cc1cc(Cl)ccc1-2 | -8% | i | -3% | x | -15% | -48*
COc1cc(=O)n2c(c1C(=O)N(C)Cc1cscn1)CCN(Cc1c(C)[nH]c3ccccc13)CC2 | x | x | 4% | x | x | x
C=CCN1C(=O)/C(=C\c2ccc(OC(=O)c3ccco3)c(OC)c2)SC1=S | -5% | i | 3% | -1% | -2% | -84*
Cn1c(CCNC(=O)C2CC23CCN(C(=O)C2=CCCC2)CC3)nc2ccccc21 (configuration not stated) | x | x | -2% | x | x | x
CCCCCC(=O)Nc1cccc2ccccc12 | 12% | i | -2% | 1% | 4% | -1
O=C(/C=C/Nc1ccc(OC(F)(F)F)cc1)C(F)(F)F | -3% | -127%* | -4% | 1% | 4% | 0
O=C(/C=C/c1ccccc1)CC(O)(c1ccccc1)C(F)(F)C(F)F (configuration not stated) | 5% | i | 11µM* | 0% | 3% | -1
CC(C)(C)C(=O)NC(=S)NNC(=O)C(c1ccccc1)c1ccccc1 | -5% | i | 22µM* | -1% | 11% | 0
COC(=O)c1ccc(NC(=O)C2CC(=O)N(c3ccc(C)cc3)C2)cc1 (configuration not stated) | 7% | i | 2% | 1% | -18% | -3
O=C(O)C1Nc2c(C(=O)N3CCOCC3)cccc2C2C=CCC12 (configuration not stated) | 2% | i | -5% | -4% | 2.5µM* | -1
CC(C)CN(CC(C)C)S(=O)(=O)c1cc([N+](=O)[O-])ccc1N1CCCCCC1 | 3% | i | -5% | 1% | -24% | -3

Bioassay records from PubChem.
